# Laboratory results from PubChem BioAssay.
# A number with no mark means an inactive call. For some assays here: Measured potencies and affinities stand elsewhere. Active and inactive are the calls of the source. Unless noted, how the calls were made is not given here.
# How the values were obtained:
# [1] = antimalarial activity against Dd2 strain (AID 2302;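 active means growth inhibition above 50% at the single 2 µM test dose, taken to imply half-maximal potency below 2 µM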;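 further: 0% = DMSO untreated growth and 100% = chloroquine plus artemisinin killed control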); details: P. falciparum Dd2 in RBCs, LDH growth readout, 72 h; at 2 µM; stronger effect = higher value
# [2] = HepG2 cytotoxicity, primary screen, cytotoxicity control for P. falciparum antimalarial project, cell-based, ATP luminescence (AID 2303;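 active means inhibition above 50%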;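 further: 0% = DMSO wells and 100% = digitonin-killed cells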); details: HepG2 viability, 24-48 h, at 10 µM, stronger effect = higher value
# [3] = molecular target: L-lactate dehydrogenase (Plasmodium falciparum (isolate CDC / Honduras)) (UniProt Q27743); assay: PfLDH activity inhibition – cell lysate, 3D7 strain, counter-screen for P. falciparum growth inhibition project (AID 2304);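 further: 0% = vehicle and 100% = reference inhibitor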; details: P. falciparum 3D7 crude extract, LDH APAD/NBT absorbance; at 2 µM; stronger effect = higher value
# Chain of L-lactate dehydrogenase (Plasmodium falciparum (isolate CDC / Honduras)) (Q27743 whole entry, looked up): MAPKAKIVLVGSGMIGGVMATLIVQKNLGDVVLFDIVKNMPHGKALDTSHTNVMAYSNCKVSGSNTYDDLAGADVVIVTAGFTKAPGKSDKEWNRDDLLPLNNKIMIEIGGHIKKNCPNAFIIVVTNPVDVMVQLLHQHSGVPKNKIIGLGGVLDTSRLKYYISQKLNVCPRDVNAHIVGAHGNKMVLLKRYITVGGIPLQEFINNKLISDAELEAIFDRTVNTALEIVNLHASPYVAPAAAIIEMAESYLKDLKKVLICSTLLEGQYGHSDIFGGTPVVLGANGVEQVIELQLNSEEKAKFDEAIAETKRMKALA
# [4] = inhibition of 3D7 malaria parasite growth – strain 3D7 (AID 2306);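 further: 0% = DMSO wells and 100% = chloroquine plus artemisinin control wells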; details: P. falciparum 3D7 erythrocytic growth, LDH absorbance, 72 h; at 2 µM; stronger effect = higher value
# [5] = molecular target: Calcium-dependent protein kinase 1 (Plasmodium falciparum (isolate 3D7)) (UniProt P62344); assay: PfCDPK1 kinase inhibitors, biochemical, TCAMS library (AID 1159585; cut-off not given, nearly all actives have IC50 up to about 0.98 µM;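 further: inhibitors leave more ATP so luminescence rises with inhibition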); details: recombinant PfCDPK1, Kinase-Glo ATP depletion luminescence
# Chain of Calcium-dependent protein kinase 1 (Plasmodium falciparum (isolate 3D7)) (P62344 whole entry, looked up): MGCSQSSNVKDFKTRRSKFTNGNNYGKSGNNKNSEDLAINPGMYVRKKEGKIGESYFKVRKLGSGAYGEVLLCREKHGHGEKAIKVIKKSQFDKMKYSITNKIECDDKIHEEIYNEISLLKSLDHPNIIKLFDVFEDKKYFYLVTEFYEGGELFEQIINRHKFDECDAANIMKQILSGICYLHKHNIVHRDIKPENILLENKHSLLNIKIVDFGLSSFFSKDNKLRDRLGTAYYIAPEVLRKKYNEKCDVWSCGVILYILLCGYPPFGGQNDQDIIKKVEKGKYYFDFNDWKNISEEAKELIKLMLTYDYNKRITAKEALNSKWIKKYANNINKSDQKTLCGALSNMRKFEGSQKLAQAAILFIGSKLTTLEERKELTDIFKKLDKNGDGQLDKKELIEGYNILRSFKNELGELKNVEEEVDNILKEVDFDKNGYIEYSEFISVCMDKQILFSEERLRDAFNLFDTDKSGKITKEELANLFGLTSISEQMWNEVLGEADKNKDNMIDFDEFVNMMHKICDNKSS
# [6] = molecular target: Plasmodium falciparum protein kinase 6 (PK6, PF3D7_1337100) (UniProt Q8IDW1); assay: PfPK6 kinase inhibitors, biochemical, TCAMS library (AID 1159586); details: recombinant PfPK6, Kinase-Glo ATP depletion luminescence
# Chain of Plasmodium falciparum protein kinase 6 (PK6, PF3D7_1337100) (Q8IDW1 1-305): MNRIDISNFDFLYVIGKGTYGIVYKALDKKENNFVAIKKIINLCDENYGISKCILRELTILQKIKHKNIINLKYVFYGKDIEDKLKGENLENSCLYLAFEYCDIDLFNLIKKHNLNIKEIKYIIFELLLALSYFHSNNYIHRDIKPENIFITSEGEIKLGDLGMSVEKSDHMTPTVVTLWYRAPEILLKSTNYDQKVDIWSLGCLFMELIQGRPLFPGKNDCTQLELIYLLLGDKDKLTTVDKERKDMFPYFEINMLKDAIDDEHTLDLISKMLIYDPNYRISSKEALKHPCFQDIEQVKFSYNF
# [7] = molecular target: Protein kinase 7 (PK7), Plasmodium falciparum 3D7 (PF3D7_0213400) (UniProt Q7YTF7); assay: inhibition of Plasmodium PK7 catalytic activity – biochemical, TCAMS antimalarial set, Kinase-Glo luminescence (AID 1159587); details: recombinant PfPK7, Kinase-Glo ATP depletion luminescence
# Chain of Protein kinase 7 (PK7), Plasmodium falciparum 3D7 (PF3D7_0213400) (Q7YTF7 1-343): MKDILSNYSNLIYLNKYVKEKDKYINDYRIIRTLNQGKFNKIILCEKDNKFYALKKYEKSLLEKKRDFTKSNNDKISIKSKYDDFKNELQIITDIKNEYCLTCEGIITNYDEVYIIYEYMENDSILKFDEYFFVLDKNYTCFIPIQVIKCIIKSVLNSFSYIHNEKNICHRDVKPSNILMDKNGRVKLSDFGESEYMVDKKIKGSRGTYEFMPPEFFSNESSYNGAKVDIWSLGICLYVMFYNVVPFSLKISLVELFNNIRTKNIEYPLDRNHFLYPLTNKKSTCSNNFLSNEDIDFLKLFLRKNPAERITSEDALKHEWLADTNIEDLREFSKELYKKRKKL
# [8] = molecular target: Calcium-dependent protein kinase 4 (Plasmodium falciparum (isolate 3D7)) (UniProt Q8IBS5); assay: PfCDPK4 kinase inhibitors, biochemical, TCAMS library (AID 1159588; cut-off not given, nearly all actives have IC50 up to about 0.91 µM); details: recombinant PfCDPK4, Kinase-Glo ATP depletion luminescence
# Chain of Calcium-dependent protein kinase 4 (Plasmodium falciparum (isolate 3D7)) (Q8IBS5 whole entry, looked up): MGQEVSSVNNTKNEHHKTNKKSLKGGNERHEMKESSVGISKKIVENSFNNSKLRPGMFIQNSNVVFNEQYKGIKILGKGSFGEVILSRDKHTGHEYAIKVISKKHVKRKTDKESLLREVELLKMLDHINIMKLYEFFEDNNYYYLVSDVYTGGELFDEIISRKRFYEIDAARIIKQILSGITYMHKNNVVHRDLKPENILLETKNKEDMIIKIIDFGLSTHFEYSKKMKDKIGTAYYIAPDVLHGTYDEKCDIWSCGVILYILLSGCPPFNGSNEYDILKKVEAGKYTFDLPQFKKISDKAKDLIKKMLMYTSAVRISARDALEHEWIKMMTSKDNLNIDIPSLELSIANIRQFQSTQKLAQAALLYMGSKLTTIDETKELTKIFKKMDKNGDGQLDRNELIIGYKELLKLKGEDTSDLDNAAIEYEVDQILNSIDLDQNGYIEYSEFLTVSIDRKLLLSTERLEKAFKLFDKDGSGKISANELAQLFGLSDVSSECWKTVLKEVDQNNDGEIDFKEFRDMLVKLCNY
Structure (SMILES),growth inhibition [1],inhibition [2],inhibition [3] [%],growth inhibition [4],outcome [5],outcome [6],outcome [7],outcome [8]
c1cc(CNCC2CCN(CC3CCCCC3)CC2)cc(-n2ccnc2)c1,99% (active),18%,-1,102% (active),inactive,inactive,inactive,inactive
O=C(Nc1cccc(-c2ccc(-c3nc4ccc(C(F)(F)F)cc4[nH]3)cc2)c1)c1cccnc1,97% (active),73% (active),-9,101% (active),inactive,inactive,inactive,inactive
FC(F)(F)c1ccc2nc(-c3cccc(-c4ccc(CNCC5CCCO5)cc4)c3)[nH]c2c1 (stereo not given),99% (active),29%,-7,99% (active),inactive,inactive,inactive,inactive
CC(=O)Nc1nc(C(=O)Nc2cccc(-c3ccc(-c4nc5c(C)cccc5[nH]4)cc3)c2)cs1,61% (active),100% (active),-3,100% (active),inactive,inactive,inactive,inactive
CC(=O)Nc1cccc(-c2cnc(N)c3cc(-c4ccc5c(c4)OCO5)ccc23)c1,93% (active),100% (active),-4,99% (active),inactive,inactive,inactive,inactive
CNS(=O)(=O)CCNCc1ccc(-c2ccc3ncnc(Nc4ccc(OCc5ccccc5)cc4)c3c2)o1,26%,19%,-3,101% (active),inactive,inactive,inactive,inactive
O=C(NC1CCN(c2ccc(F)cc2[N+](=O)[O-])CC1)c1cccs1,91% (active),-9%,-1,90% (active),inactive,inactive,inactive,inactive
COc1ccc(N(c2nc(-c3cc(Cl)ccc3Cl)cs2)C2CCNC2)cc1 (stereo not given),9%,21%,3,95% (active),inactive,inactive,inactive,inactive
CC(C)Oc1cc2c(cc1NS(=O)(=O)c1ccc(-c3ccc(Cl)s3)cc1F)CCN(C)CC2,1%,23%,-5,99% (active),inactive,inactive,inactive,inactive
CC(C)(C)c1ccc(CN2CCC(NC(=O)c3ccc(-c4ccccc4F)s3)CC2)cc1,37%,36%,0,85% (active),inactive,inactive,inactive,inactive
O=c1cc(NCCCNCc2cn(S(=O)(=O)c3ccccc3)c3ccccc23)[nH]c2ccccc12,29%,17%,-2,91% (active),inactive,inactive,inactive,inactive
Cc1cc(C2CCN(CCCCNC(=O)c3ccc(-c4ccc(C(F)(F)F)cc4)cc3)CC2)c(C)cc1OCCO,3%,31%,2,99% (active),inactive,inactive,inactive,inactive
N=c1c(C(=O)NCc2ccccc2)cc2c(=O)n3ccccc3nc2n1CCc1ccccc1,25%,5%,-6,99% (active),inactive,inactive,inactive,inactive
CC(C)(C)C1CCc2onc(C(=O)Nc3cc(Cl)ccc3O)c2C1 (stereo not given),82% (active),5%,-2,98% (active),inactive,inactive,inactive,inactive
CN1CCN(CCCN(Cc2cccc(-c3ccc(CNCCc4ccccc4)cc3)c2)C(=O)Nc2ccccc2)CC1,91% (active),61% (active),3,100% (active),inactive,inactive,inactive,inactive
CN(C)c1ccc(-c2cscc2C(=O)NC2CCCN(Cc3cccnc3)C2)cc1 (stereo not given),70% (active),5%,0,89% (active),inactive,inactive,inactive,inactive
O=C(CNc1ccc(Cl)c(S(=O)(=O)N2CCCC2)c1)Nc1ccc(Br)cc1F,97% (active),18%,4,99% (active),inactive,inactive,inactive,inactive
CC(CN(C)C)C(=O)Nc1ccc(-c2csc(-c3nc4ccccc4[nH]3)c2)cc1 (stereo not given),19%,28%,-4,84% (active),inactive,inactive,inactive,inactive
COc1ccc2nccc([C@@H](O)CN3CCC(NC(=O)C(c4cc5ccccc5s4)N4CCN(c5ccccc5OC)CC4)CC3)c2c1 (stereo not given in full),88% (active),21%,-2,100% (active),inactive,inactive,inactive,inactive
CCN(CC)CCOc1ccc(C(O)(C#CC(O)(c2ccc(OCCN(CC)CC)cc2)c2ccc([N+](=O)[O-])cc2)c2ccc([N+](=O)[O-])cc2)cc1 (stereo not given),97% (active),55% (active),3,98% (active),inactive,inactive,inactive,inactive

Structure (SMILES),growth inhibition [1],inhibition [2],inhibition [3] [%],growth inhibition [4],outcome [5],outcome [6],outcome [7],outcome [8]
O=C(c1cncc(-c2ccccc2)c1)N(Cc1cncn1Cc1ccccc1F)CC1CC1,0%,-5%,-4,100% (active),inactive,inactive,inactive,inactive
CC(=O)Nc1ccc(OCCCN(Cc2ccccc2C(F)(F)F)c2ccc(C(F)(F)F)c(C#N)c2)c(Cl)c1,43%,5%,3,85% (active),inactive,inactive,inactive,inactive
CCCCOc1c(CCC)cc(Cc2cnc(N)nc2N)cc1CCC,-2%,27%,2,97% (active),inactive,inactive,inactive,inactive
C[C@H](O)[C@@](C)(CO)NCc1ccc2c3c(cccc13)-c1ccccc1-2,85% (active),81% (active),-2,95% (active),inactive,inactive,inactive,inactive
CC(C)C[C@H](NC(=O)c1ccc(OCCN2CCOCC2)cc1)C(=O)N[C@H](/C=N/N1CCNC1=O)CCc1ccccc1,94% (active),1%,4,89% (active),inactive,inactive,inactive,inactive
CN1CCC[C@@H](Oc2cc3c(cc2Br)CCN3C(=O)Nc2ccc(-c3ccncc3)c(Cl)c2)C1,64% (active),26%,-7,99% (active),inactive,inactive,inactive,inactive
CCCCc1ccc(-c2nc(NC(=O)Nc3nc(-c4ccccc4)[nH]c3C(=O)OCC)c(C(=O)OCC)[nH]2)cc1,26%,0%,-4,95% (active),inactive,inactive,inactive,inactive
COc1cc(CNC[C@@H](O)[C@H](Cc2ccccc2)NC(=O)c2cc(OC(C)C)cc(N3CCCS3(=O)=O)c2)cc(OC)c1,72% (active),-1%,0,97% (active),inactive,inactive,inactive,inactive
Cc1cccc(CN2CCC(Oc3ccc(NC(=O)c4cccs4)cc3Cl)CC2)n1,88% (active),27%,7,86% (active),inactive,inactive,inactive,inactive
COc1cc(C(=O)NC2CCc3ccccc32)cc(Cl)c1OC (stereo not given),60% (active),12%,-4,85% (active),inactive,inactive,inactive,inactive
CC(C)(C)c1ccccc1SC1=C(O)CC2(CCNCC2)OC1=O,-4%,0%,2,99% (active),inactive,inactive,inactive,inactive
CCN(C(=O)c1ccc(NC(=O)c2cccs2)cc1)c1nc2c(C)cccc2s1,85% (active),24%,-3,89% (active),inactive,inactive,inactive,inactive
COc1ccc(C(=O)N2CCN(c3ccc([N+](=O)[O-])c(NC4CC4)c3)CC2)cc1Br,68% (active),6%,5,99% (active),inactive,inactive,inactive,inactive
c1cc(-c2ccc(CNC3CCOCC3)cc2)cc(-c2nc3ccccc3[nH]2)c1,100% (active),30%,3,100% (active),inactive,inactive,inactive,inactive
CCN1CCN(c2cc(C)c3cc(NC(=O)c4ccc(OC)c(OC)c4)ccc3n2)CC1,23%,28%,1,90% (active),inactive,inactive,inactive,inactive
CCNc1cc(C(=O)N[C@@H](Cc2ccccc2)[C@H](O)CNCc2cc(OC)cc(OC)c2)cc(N2CCCC2=O)c1,75% (active),-7%,2,100% (active),inactive,inactive,inactive,inactive
COc1ccc2nccc(NN=Cc3ccccc3)c2c1,99% (active),-2%,-1,101% (active),inactive,inactive,inactive,inactive
Cc1cnc(Nc2cccc(CCN3CCOCC3)c2)nc1NC(C)C,76% (active),53% (active),1,97% (active),inactive,inactive,inactive,inactive
COc1ccc2nc(C)cc(NN=Cc3ccccc3F)c2c1,100% (active),3%,-4,100% (active),inactive,inactive,inactive,inactive
Oc1ccc(CCNc2nc(NCCCOc3ccccc3-c3cccnc3)nc(N3CCNCC3)n2)cc1,1%,10%,0,92% (active),inactive,inactive,inactive,inactive
